The record followed here is PubChem BioAssay.

The structures appear in SMILES notation.

Assay [1] concerns Human papillomavirus type 1a protein E7 (residues 44-93). Nature of the assay: small molecules binding HPV E7 44-93 – biochemical, small-molecule microarray, residues 44-93, 635 nm fluorescence, primary screen (AID 1108).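 Further: E7 fragment applied at 1 µg/mL in TBST for 1 h at 4 C; score combines spot fluorescence with its signal to noise ratio.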 To be noted: fluorescence 635 nm, higher = more signal.
The nature of assay [2]: hepatitis C replication reporter changes, two-sided – Huh7 cells, luciferase reporter, HCV replication inhibitor project, primary screen (AID 1109).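 Further: huh7 hepatoma cells harbouring a luciferase neomycin HCV replicon reporter; luciferase luminescence as measure of HCV replicon replication; test concentration not given here.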 Particulars: Huh7 HCV replicon luciferase reporter, 48 h; higher = more signal. For orientation: A reporter such as luciferase makes a cellular process visible.
Assay [3] has as its target Left-right determination factor 2 (Homo sapiens) (UniProt O00292). Nature of the assay: small molecules binding LEFTY2 protein – biochemical, small-molecule microarray, 635 nm fluorescence scan, primary screen (AID 1110). Particulars: higher = more signal.
The target in assay [4] is Calmodulin-1 (Homo sapiens) (UniProt P0DP23). Nature of the assay: small molecules binding calmodulin-1 with EGTA – biochemical, small-molecule microarray, Cy5-labelled CALM1, profiling panel (AID 1111).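 Further: labelled calmodulin applied in Tris saline Tween buffer holding calcium plus EGTA and DTT.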 To be noted: Cy5-CALM1 binding fluorescence, higher = more signal.
Assay [5] shares this target. Nature of the assay: small molecules binding Ca-loaded calmodulin-1 – biochemical, small-molecule microarray, Cy5-labelled CALM1, plus calcium, artefact control for SMM control-protein annotation, profiling panel (AID 1112).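 Further: score merges spot fluorescence with signal to noise from triplicate slides.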 To be noted: Cy5-CALM1 binding fluorescence, higher = more signal.
The nature of assay [6]: probe aWnt5a binding to arrayed compounds – biochemical, biotinylated probe, 635/667 nm fluorescence, primary screen (AID 1113).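 Further: score merges 667 nm fluorescence intensity with signal-to-noise per printed feature.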 To be noted: small-molecule microarray, higher = more signal.
Assay [7] can be described thus: probe aShh binding to arrayed compounds – biochemical, biotinylated probe, 635/667 nm fluorescence, primary screen (AID 1114).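 Further: probe is biotin-labelled aShh protein from a stem cell growth factor screen; measures binding of labelled protein to compounds printed on the slide; score merges feature fluorescence at 667 nm with signal-to-noise.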 Particulars: small-molecule microarray, higher = more signal.
Assay [8] in a line: probe aNog binding to arrayed compounds – biochemical, biotinylated probe, 635/667 nm fluorescence, primary screen (AID 1115).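 Further: probe is biotinylated aNog protein used at 0.15 µg/mL for 1 h at 4 C; z-score combines 667 nm fluorescence of each spot with its signal to noise.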 Particulars: small-molecule microarray, higher = more signal.
Assay [9] deals with Torsin-1A-interacting protein 1 (Homo sapiens) (UniProt Q5JTV8). Nature of the assay: compound microarray binding of lysate hLAP1 – cell lysate, small-molecule microarray, COS7 lysate, 635/667 nm fluorescence, primary screen (AID 1116). Particulars: 635 nm fluorescence, higher = more signal.
Assay [10] concerns the target Alpha-bungarotoxin (Bungarus multicinctus) (UniProt P60615). Description: compounds binding labelled alpha-BTX control protein – biochemical, small-molecule microarray, Alexa647 label, 635/667 nm fluorescence, artefact control for SMM control protein annotation, profiling panel (AID 1117). Particulars: alpha-BTX-A647 binding fluorescence, higher = more signal.

Chain of Alpha-bungarotoxin (Bungarus multicinctus) (P60615 whole entry, looked up): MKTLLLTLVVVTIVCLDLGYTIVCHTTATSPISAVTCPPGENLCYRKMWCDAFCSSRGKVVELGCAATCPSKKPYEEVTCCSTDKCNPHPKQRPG
Chain of Torsin-1A-interacting protein 1 (Homo sapiens) (Q5JTV8 whole entry, looked up): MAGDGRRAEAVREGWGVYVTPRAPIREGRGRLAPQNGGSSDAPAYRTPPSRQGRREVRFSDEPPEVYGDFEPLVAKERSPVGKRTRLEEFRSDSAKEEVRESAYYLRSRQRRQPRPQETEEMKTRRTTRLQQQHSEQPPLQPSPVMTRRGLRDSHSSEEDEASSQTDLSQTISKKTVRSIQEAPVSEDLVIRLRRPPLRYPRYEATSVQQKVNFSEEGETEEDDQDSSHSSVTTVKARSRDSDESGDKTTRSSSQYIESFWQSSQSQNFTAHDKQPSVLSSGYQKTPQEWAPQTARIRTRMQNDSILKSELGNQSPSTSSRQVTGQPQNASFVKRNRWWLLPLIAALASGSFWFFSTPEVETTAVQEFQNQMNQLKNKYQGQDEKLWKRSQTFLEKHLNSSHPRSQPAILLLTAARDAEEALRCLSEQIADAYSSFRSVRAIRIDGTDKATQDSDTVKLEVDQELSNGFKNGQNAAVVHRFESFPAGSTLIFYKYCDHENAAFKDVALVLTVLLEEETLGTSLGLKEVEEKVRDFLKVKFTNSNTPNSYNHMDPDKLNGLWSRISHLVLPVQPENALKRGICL
Chain of Left-right determination factor 2 (Homo sapiens) (O00292 whole entry, looked up): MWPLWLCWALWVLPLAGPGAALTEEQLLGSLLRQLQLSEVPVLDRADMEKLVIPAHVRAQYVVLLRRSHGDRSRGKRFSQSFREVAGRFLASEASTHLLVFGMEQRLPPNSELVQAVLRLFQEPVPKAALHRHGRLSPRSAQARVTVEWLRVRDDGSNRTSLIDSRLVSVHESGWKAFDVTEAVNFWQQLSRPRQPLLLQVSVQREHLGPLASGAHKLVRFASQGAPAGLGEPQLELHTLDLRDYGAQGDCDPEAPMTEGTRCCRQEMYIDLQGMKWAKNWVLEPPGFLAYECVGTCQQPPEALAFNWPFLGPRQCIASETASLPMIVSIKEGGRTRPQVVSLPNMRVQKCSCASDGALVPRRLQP

For the compound `Cc1ccc(S[C@]2(C(=O)NCC(F)(F)F)CC(=O)N(Cc3ccccc3C(F)(F)F)[C@@H]2c2ccc(CO)cc2I)cc1`, the composite z-score was -0.784 in assay [1]; -2.12 in assay [3]; -0.423 in assay [4]; -0.214 in [5]; -0.0944 in [6]; 0.0483 in assay [7]. Also, the results for the composite z-score in assay [8], in assay [9] and in assay [10] were -0.161, -0.531 and 0.444, respectively. The compound further came in with a z-score in assay [2] of -0.414.

Regarding `C=CCOC(=O)[C@H]1[C@@H]2C(=O)O[C@@H](c3ccccc3)[C@@H](c3ccccc3)N2[C@@H](c2ccc(OCCOC(=O)[C@H]3C[C@H]4C(=O)N[C@@H](CCCCNC(C)=O)C(=O)N4[C@H]3c3ccc(O)cc3)cc2)[C@]12C(=O)Nc1ccccc12`, the composite z-score in [1] was 0.94; in [3], 0.594; in [4] it was 1.03; in assay [5] it was 0.328; in [6] it was -0.124; in [7], 0.157. Also, the results for the composite z-score in assay [8], in assay [9] and in assay [10] were 0.0322, 1.67 and 1.89, respectively. The compound further displayed a z-score in assay [2] of -0.103.

Turning to `[N-]=[N+]=Nc1ccccc1[C@@H]1OC(c2ccc(OCCCO)cc2)=N[C@]1(Cc1ccccc1)C(=O)NCC(O)CO` (stereo not given in full), the composite z-score in [1] was 0.883; in assay [3], -0.879; in assay [4], 2.21; in [5], 1.18; in [6], 0.0189; in [7], 0.4. The composite z-score in assay [8] is -0.4; in assay [9] it was 2.95; in assay [10], 2.56. In addition, the z-score in assay [2] was -1.34.

For `C=C(COC)/C(=C/C[C@H](OC(=O)c1ccncc1)c1ccccc1OCCO)c1cnc2ccccc2c1`, the composite z-score is 1.4 in assay [1]; 0.76 in assay [3]; -0.158 in [4]; -0.857 in assay [5]; -0.0405 in [6]; -0.0626 in assay [7]. The composite z-score in assay [8] was determined as 0.0481; in assay [9], 0.0493; in [10], 1.04. In addition, the z-score in assay [2] was -2.29.

As for `OCC1CC(c2ccccc2)=NO1` (stereo not given), the composite z-score in [1] was -1.07; in assay [3] it was 0.43; in assay [4], -0.759; in assay [5], -0.445; in assay [6], -0.0084; in assay [7], -0.248. Besides, the composite z-score is 0.21 in assay [8], 0.19 in assay [9] and -0.0251 in [10]. Besides, the z-score in [2] was 0.381.

Consider `CCCCC(=C=CC[C@@H](O)c1ccccc1OCCO)C[C@@H](O)COCc1ccccc1`, for which the composite z-score is 0.0941 in assay [1]; -0.608 in assay [3]; -0.275 in [4]; -0.0639 in assay [5]; 0.384 in [6]; -0.237 in assay [7]. Further, the figures for the composite z-score in assay [8], in [9] and in assay [10] were -0.124, 0.694 and 1.02, respectively. This compound came in with a z-score in [2] of -1.45.

In the case of `[N-]=[N+]=NCc1ccccc1[C@H]1OC(c2ccc(OCCCO)cc2)=N[C@@]1(CCS(=O)(=O)c1ccccc1)C(=O)N1CCCCC1`, the composite z-score in [1] is -0.695; in assay [3], 0.651; in [4], 2.25; in assay [5] it was 0.735; in [6], 0.16; in assay [7] it was 0.385. Besides, the composite z-score in assay [8] was 1.15; in assay [9], 1.22; in [10] it was 2.96. Besides, the z-score in assay [2] was -1.11.

Turning to `COc1cc(OC)c(C(O)C2C=CC3C(=O)N(C)C(=O)C3N2NC(=O)OC(C)(C)C)cc1Br` (stereo not given), the composite z-score in assay [1] was determined as 1.45; in assay [3] it was 0.469; in [4] it was 1.74; in assay [5] it was 0.767; in assay [6], 0.302; in [7], 0.551. Moreover, the composite z-score in assay [8] was found to be 1.71; in assay [9], 1.26; in [10] it was 1.85. The compound also gave a z-score in [2] of -0.706.

Consider `C[C@@H]1ON(c2ccc(C(=O)OC(C)(C)C)cc2)[C@H](c2ccc(O)cc2)[C@H]1C(=O)N1C(=O)OC[C@H]1Cc1ccccc1`, for which the composite z-score in assay [1] was 0.606; in assay [3], 0.545; in assay [4], 1.35; in [5], 0.307; in [6] it was 0.0215; in assay [7], -0.138. Also, the composite z-score in assay [8] is 0.495; in [9] it was 0.848; in assay [10], 0.485. For the same compound, the z-score in assay [2] is -3.77.

For `NC(=O)NCC#Cc1ccc2c(c1)[C@]1(C(=O)N2)[C@H](C(=O)NC[C@H](O)c2ccccc2)[C@H]2C(=O)O[C@H](c3ccccc3)[C@H](c3ccccc3)N2[C@@H]1c1ccc(OCCO)cc1`, the composite z-score in assay [1] was 1.25; in assay [3] it was -0.461; in assay [4], 0.616; in assay [5], 0.541; in [6], -0.143; in assay [7], -0.0769. Besides, the values for the composite z-score in [8], in [9] and in assay [10] were -0.418, 0.863 and 1.43, respectively. In assay [2], this compound returned a z-score of -1.22.

Turning to `COC(=O)[C@@]1(Cc2ccc(OC)cc2)[C@H]2c3cc(C(=O)N4CCCC4)n(Cc4cccc5ccccc45)c3C[C@H]2CN1C(=O)c1ccccc1`, the composite z-score was 0.764 in [1]; -0.58 in [3]; 1.38 in [4]; 0.498 in assay [5]; 0.0913 in assay [6]; 0.521 in [7]. The composite z-score stood at 1.95 in assay [8], 1.3 in [9] and 0.716 in [10]. This compound showed a z-score in assay [2] of -0.356.

Turning to `COc1cc2c(cc1OC)CN(C(=O)[C@@H]1[C@H]3C(=O)O[C@H](c4ccccc4)[C@H](c4ccccc4)N3[C@H](c3ccc(OCCO)cc3)[C@@]13C(=O)Nc1ccccc13)CC2`, the composite z-score worked out at 1.44 in assay [1]; 0.351 in assay [3]; 1.04 in [4]; 0.0568 in assay [5]; 0.133 in assay [6]; 0.0328 in assay [7]. Also, the composite z-score was -0.592 in assay [8], 1.14 in [9] and 1.91 in [10]. The compound further came in with a z-score in assay [2] of -1.68.

As to `CCCCCCCCCCC(O)C1C=CC2C(=O)N(C)C(=O)C2N1NC(=O)OC(C)(C)C` (stereo not given), the composite z-score in assay [1] was 1.17; in assay [3], 0.186; in assay [4] it was 1.41; in assay [5], 0.953; in assay [6], -0.0684; in assay [7], 0.445. Further, the composite z-score in [8] is 0.3; in [9] it was -0.122; in assay [10], 0.294. Moreover, the z-score in assay [2] is -2.54.

As to `C=C[C@@H](OC)[C@H](OC(=O)Nc1ccc(SC)cc1)c1ccc(O)c(F)c1`, the composite z-score in assay [1] is 1.33; in assay [3], -0.374; in assay [4] it was -0.25; in [5], -0.479; in [6] it was -0.142; in assay [7] it was -0.0626. Moreover, the composite z-score in assay [8] amounted to 0.0553; in assay [9] it was 0.345; in assay [10], 1.22. This compound also came in with a z-score in [2] of 0.362.

Take `COCCOC(=O)N1C(=O)[C@@]2(c3cc(C#CC4=CCCCC4)ccc31)[C@H](c1ccccc1OCCO)N1[C@H](c3ccccc3)[C@H](c3ccccc3)OC(=O)[C@H]1[C@@H]2C(=O)Nc1nc2ccccc2s1`: the composite z-score is 1.33 in [1]; 0.526 in assay [3]; 1.36 in assay [4]; 0.13 in assay [5]; -0.0236 in [6]; 0.0253 in assay [7]. The composite z-score stood at 0.904 in assay [8], 0.666 in [9] and 1.48 in assay [10]. Also, the z-score in [2] was -2.23.

Consider `COCCOC(=O)N1C(=O)[C@@]2(c3cc(C#CCCO)ccc31)[C@H](c1ccccc1OCCO)N1[C@H](c3ccccc3)[C@H](c3ccccc3)OC(=O)[C@H]1[C@@H]2C(=O)Nc1nc2ccccc2s1`, for which the composite z-score is 0.323 in assay [1]; 0.558 in [3]; 1.39 in [4]; 0.704 in assay [5]; -0.0519 in [6]; 0.173 in [7]. The composite z-score in assay [8] stood at 0.429; in [9], 1.62; in assay [10] it was 2.29. The compound further registered a z-score in assay [2] of -1.65.

On to `C=CCC(OC(C)=O)[C@@H]1[C@@H](N(Cc2cc3ccccc3o2)C(=O)Cc2ccc(F)cc2)c2cc(OCCCO)ccc2N1C(=O)c1ccc2ccccc2c1` (stereo not given in full), for which the composite z-score in assay [1] is -0.722; in [3], -0.453; in assay [4], -0.478; in assay [5], -0.06; in [6], -0.0843; in [7], 0.179. Moreover, the composite z-score was -0.24 in [8], 0.0682 in [9] and 1.29 in [10]. In assay [2], this compound registered a z-score of -1.18.
